# Screens from PubChem BioAssay.
# HT1080NT lethal: qHTS for induction of synthetic lethality in tumor cells producing 2HG: qHTS for the HT-1080-NT fibrosarcoma cell line. Potency, µM (series often up to 46.1 µM), without a hit: at the highest dose activity, negative = less viability, usual class: cytotoxic. hit rate 1.6% among 360,000. HT-1080-NT fibrosarcoma viability, CellTiter-Glo ATP luminescence, 48 h;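 also: NT is the 2HG producing partner of a matched IDH1 knockdown line; 0% = DMSO-treated cells and -100% = media-only wells without cells; nearly all actives have a fitted effect of over 55% in size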
#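 Fibrosarcoma NT cells, 750 per well in 5% FBS RPMI, were exposed to compound for 48 hours. Viability: CellTiter-Glo luminescence.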
# TGFb inhibitor: qHTS for Inhibitors of TGF-b. HepG2 CAGA-GFP TGF-b/SMAD3 reporter, GFP fluorescence, 18 h; TGF-beta stimulated, 500 pg/mL final. Potency, µM (titrated, usually from 46.1 µM), inactives show top-dose activity, negative = inhibition, most hits filed as inhibitors. AID 588855, 2011. hit rate 1.2% among 410,000; also: % is scaled to controls: 0 for no effect and ±100 for the full control effect; nearly all actives have a fitted effect of over 65% in size
#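 Inhibition of TGF-beta-driven CAGA-GFP reporter expression in HEPG2 cells is measured by cellular GFP fluorescence after 18 h stimulation with 500 pg/mL recombinant TGF-beta in 1% FBS medium at 37 degrees C.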
# S2 tox: Viability Counterscreen for Primary qHTS for Inhibitors of ATXN expression; S2 cells (HEK-293 line with an ATXN2-luciferase reporter) viability, CellTiter-Fluor protease fluorescence, 24 h; Potency, µM (doses to about 56.7 µM), hits mostly cytotoxic; hit rate 0.49% among 400,000; AID 651635, 2014; also: nearly all actives have a fitted effect of over 40% in size
# HT1080 IDH1KD tx: qHTS for induction of synthetic lethality in tumor cells producing 2HG: qHTS for the HT-1080-IDH1KD cell line; HT-1080 IDH1 knockdown viability, ATP luminescence, 48 h; Potency, µM (titrated, usually from 46.1 µM), for inactives: at the top dose activity, negative = toxicity, usual class: cytotoxic; hit rate 2% among 360,000;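 also: 0% = DMSO wells and -100% = cell-free medium wells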
#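 After a 2 h attachment period, IDH1KD HT-1080 cells took pin-transferred compound for 48 h at 37 °C; ATP-based luminescence after 10 min room-temperature reagent incubation reported viability.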
# HepG2 tox-1: qHTS for Inhibitors of TGF-b: Cytotox Counterscreen | HepG2 CAGA-GFP viability, ATP luminescence, 18 h | Potency, µM (doses to about 46.1 µM), without a hit: top-dose activity change, negative = cytotoxicity, hits mostly cytotoxic | hit rate 0.76% among 410,000
#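 HepG2 CAGA-GFP cells (1000/well, DMEM with 1% FBS) received compound, then TGF-beta at 500 pg/mL final, and were incubated 18 hours at 37 degrees C. Viability was read by CellTiter-Glo luminescence. Media-only wells were set as complete cell-killing and DMSO as no toxicity.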
# ATXN2 expr inh: Primary qHTS for Inhibitors of ATXN expression; HEK-293 ATXN2-luciferase reporter, luminescence, 24 h; Potency, µM (top dose mostly 57 µM), inactives show top-dose activity change, negative = inhibition, hits mostly inhibitors; hit rate 0.72% among 360,000; AID 1745845, 2022; also: % is scaled to controls: 0 for no effect and ±100 for the full control effect; nearly all actives have a fitted effect of over 55% in size
#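 ATXN2-luciferase reporter cells (luciferase flanked by upstream and downstream ATXN2 gene portions) were treated 24 h at 37 °C with compounds at up to 57 uM. SteadyGlo luminescence gave expression; GF-AFC fluorescence gave viability.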
# TGFb confirm: qHTS for Inhibitors of TGF-b: Confirmation of Cherry Picks; shares compounds with TGFb inhibitor; HepG2 CAGA-GFP TGF-b reporter, GFP fluorescence, 18 h; cells stimulated with TGF-beta, 500 pg/mL; Potency, µM (doses to about 46.1 µM), for inactives: at the highest dose activity, negative = inhibition, usual class: inhibitors; hit rate 63% among 1,600; AID 720534, 2013; also: % is scaled to controls: 0 for no effect and ±100 for the full control effect; nearly all actives have a fitted effect of over 65% in size
# HepG2 tox-2: qHTS for Inhibitors of TGF-b: Cytotox Counterscreen for Cherry Picks | hit rate 27% among 1,600 | Potency, µM (highest dose often 46.1 µM), without a hit: at the highest dose activity, negative = cytotoxicity, actives largely listed as inhibitors | AID 720535, 2013 | HepG2 CAGA-GFP viability, ATP luminescence, 18 h; cells stimulated with TGF-beta, 500 pg/mL | shares compounds with TGFb inhibitor; also: % is scaled to controls: 0 for no effect and ±100 for the full control effect; nearly all actives have a fitted effect of over 70% in size
# CCL64 TGFb inh: qHTS for Inhibitors of TGF-b: CCL64 Cells Orthogonal Assay for Cherry Picks; hit rate 41% among 1,600; shares compounds with TGFb inhibitor; Potency, µM (highest dose often 46.1 µM), without a hit: top-dose activity, negative = inhibition, most hits filed as inhibitors; CCL64 CAGA-GFP reporter, TGF-b stimulated, GFP fluorescence, 18 h; also: nearly all actives have a fitted effect of over 65% in size
# COP TGFb inh: qHTS for Inhibitors of TGF-b: Hit Validation in HepG2 Cells using COP promoter; shares compounds with TGFb inhibitor; HepG2 COP-GFP TGF-b reporter, GFP fluorescence, 18 h; cells stimulated by added recombinant TGF-beta; Potency, µM (titrated, usually from 46.1 µM), inactives show at the top dose activity, negative = inhibition, actives largely listed as inhibitors; hit rate 3% among 1,600; also: nearly all actives have a fitted effect of over 70% in size
# An asterisk follows results filed as active; i = inactive; ? = inconclusive; . = no result shown; ! = repeats disagree. Sampled rows, rich in hits. Any-hit rate of the full collection: about 3.9%. Calls follow the shape of the dose curve; as a rule, active = well fitted curve in the direction sought with a large enough effect; inconclusive = small, poorly fitted or top-dose-only effect, or another doubt; inactive = no such curve, though single readings can be large; an effect the other way counts as inactive or inconclusive. Potency is read from the fitted curve at half-maximal effect.
SMILES,HT1080NT lethal,TGFb inhibitor,S2 tox,HT1080 IDH1KD tx,HepG2 tox-1,ATXN2 expr inh,TGFb confirm,HepG2 tox-2,CCL64 TGFb inh,COP TGFb inh
CC(C)(C)CN1CCN(Cc2nc(-c3ccc(F)cc3)cs2)CC1CCO (stereo unspecified),?,?,i,?,1.3%,-20.3%,?,?,-10.2%,-6.0%
C[C@@H](C(=O)NCCc1ccccc1)N1C(=O)N2CCc3c([nH]c4ccccc34)[C@@]2(C)C1=O,-1.7%,10µM*,?,-14.0%,-29.5%,0.6%,16.4µM*,?,?,-2.4%
COC(=O)c1sccc1NC(=O)CN1CCN(c2ccc(F)cc2)CC1,-18.8%,11.2µM*,i,-23.4%,-16.6%,-25.6%,?,?,-2.6%,10.0%
CCOc1c(Cl)cc(/C=N/NC(N)=S)cc1OC,1.2%,14.1µM*,i,1.6%,5.8%,.,?,5.7%,?,-28.4%
CC(C)c1ccc(/C=C(\c2nc3ccccc3[nH]2)S(=O)(=O)c2ccccc2)cc1,5.17µM*,7.94µM*,?,3.26µM*,10µM*,?,16.4µM*,10.3µM*,4.61µM*,-17.1%
Nc1nc(N)c(N)c(=O)[nH]1,.,12.0%,.,.,6.0%,.,.,.,.,.
COc1cc(NC(=O)CCc2c(C)nc3c4c(C)cc(C)nc4nn3c2C)cc(OC)c1,.,4.3%,i,.,-4.2%,0.3%,.,.,.,.
CS(=O)(=O)N1CCN(c2ccc(NC(=O)c3ccc(-c4ccc(Cl)cc4)o3)cc2)CC1,-28.8%,-6.4%,i,-13.9%,-17.0%,-23.3%,.,.,.,.
CCCSc1nnc2c(n1)OC(c1ccc(Br)s1)Nc1ccccc1-2 (stereo unspecified),.,1.8%,i,.,-0.8%,60.8%,.,.,.,.
COc1ccc(Nc2oc(/C=C/c3cccc(OC)c3)nc2C#N)cc1,.,-36.0%,i,.,-22.2%,12.1%,.,.,.,.
Cc1cc(C)cc(C(=O)NC(=S)Nc2ccc(Cc3ccncc3)cc2)c1,?,7.08µM*,i,?,-25.1%,-36.5%,13µM*,?,-24.0%,14.6%
O=C1CCCC2=C1C(c1[nH]ncc1Cl)N=C(Nc1nc3ccccc3o1)N2 (stereo unspecified),.,.,.,.,.,37.6%,.,.,.,.
COc1ccc(C(=O)NCCc2sc(-c3cccc(F)c3)nc2C)cc1,.,-3.2%,i,.,-19.9%,-14.5%,.,.,.,.
Cc1ccccc1C(=O)c1c[nH]c(C(=O)N2CCN(c3ccccc3F)CC2)c1,-24.7%,?,i,?,15.3%,-3.4%,13µM*,-19.0%,?,2.8%
OC(c1ccc2c(c1)CN(Cc1c[nH]c3ccccc13)CCO2)c1ccccn1 (stereo unspecified),.,.,i,.,.,.,.,.,.,.
O=c1cc(O)c(-c2ccc(Cl)cc2)c(Cl)[nH]1,-4.7%,-7.7%,i,-4.1%,-5.4%,-10.2%,.,.,.,.
NC(c1csc(NC(=O)Nc2ccc(OC(F)(F)F)cc2)n1)C1CCCCC1 (stereo unspecified),16.4µM*,8.91µM*,?,?,7.94µM*,?,?,18.4µM*,20.6µM*,?
C(=C\c1ccccc1)/CN1CCN(C(c2cccs2)c2nnnn2Cc2ccccc2)CC1 (stereo unspecified),?,11.2µM*,?,?,-8.6%,?,16.4µM*,?,?,59.2%
CC(NCC(O)COCCC12CC3CC(CC(C3)C1)C2)c1ccccc1 (stereo unspecified),?,7.94µM*,.,?,7.08µM*,31.6µM*,?,20.6µM*,?,?
COc1ccc(-c2cc(C(=O)Nc3ccc(C#N)cc3)no2)cc1,.,0.3%,i,.,-9.2%,7.9%,.,.,.,.
Cc1cccc(C)c1OCC(=O)Nc1oc(-c2ccccc2)c(-c2ccccc2)c1C#N,?,12.6µM*,i,-20.3%,-5.3%,-1.1%,?,?,?,26.9%
CC(C)(C)NNC(=S)Nc1ccc(S(=O)(=O)N2CCOCC2)cc1,16.7%,0.5%,i,9.2%,-13.0%,-13.9%,.,.,.,.
Cc1cc(NC(=O)CSc2nc(-c3ccc(Cl)cc3)cs2)no1,?,1.0%,i,?,-6.7%,-22.8%,.,.,.,.
Cc1c(CNC2CCCCCC2)c(C(=O)O)c(C)n1Cc1c(F)cccc1Cl,.,1.6%,i,.,4.2%,3.8%,.,.,.,.
O=C(Nc1ccc(F)cc1)Nc1cc(OCC(F)(F)F)cc(OCC(F)(F)F)c1,7.31µM*,3.98µM*,?,8.2µM*,8.91µM*,11.2µM*,6.51µM*,?,7.31µM*,46.9%
O=C(Nc1cccc(-c2csc(Nc3ccc(Cl)cc3)n2)c1)c1cc([N+](=O)[O-])cc(C(F)(F)F)c1,1.4%,20µM*,.,4.2%,-21.7%,-14.9%,8.2µM*,?,5.8µM*,45.0%
